Screening results as filed in PubChem.
PostGolgi ctrl – growth of the yeast control strain, post-Golgi counter-screen; inhibition, % at 10 µM; efflux-deficient yeast background strain, growth absorbance A615, 16 h; AID 738; hit rate 5% among 98,000
PostGolgi yeast – growth inhibition of a yeast mutant, post-Golgi transport screen. post-Golgi transport phenotypic cell assay. inhibition, % at 10 µM. hit rate 0.9% among 98,000;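 also: yeast cells grown in 1536-well plates; yeast grown about 18 h at 30C before absorbance read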
MT1-MMP txn act – MT1-MMP promoter transcription activation; hit rate 0.16% among 86,000; activation factor at 10 µM; HT1080 MT1-MMP promoter luciferase reporter, luminescence, overnight; stronger effect = higher value;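 active = activation factor of at least 2 for MT1-MMP transcription at 10 µM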
Measles CPE – protection of cells from measles virus | Measles virus-infected cells, CPE protection, absorbance | protection (pct of control), % at 4 µM | hit rate 1.5% among 140,000; in the data active = protection mostly above about 24%, no sharp cut-off; inactive = mostly below about 26%
Active calls of the source: *; · = no result shown. A selection: hits, their analogues and other compounds. The true share with any hit is near 5.3%. Rule as the data show it, unless noted: active = inhibition above about 30%; inactive = the rest.

SMILES	PostGolgi ctrl	PostGolgi yeast	MT1-MMP txn act	Measles CPE
CCOC(=O)c1oc2ccc(S(=O)(=O)n3nc(-c4ccc(Cl)cc4)cc3N)cc2c1C	7	4	·	4
Cc1cc(C)nc(N2CCCC(C(=O)NCCc3cccc(F)c3)C2)n1 (centres undefined)	-2	-2	1.1	9
Cc1nc2ncnn2c(C)c1CCC(=O)N1CCN(c2ccccn2)CC1	-6	-6	1.1	9
c1ccc(N(c2ccccc2)c2nc(N3CCCC3)nc(-n3ccnc3)n2)cc1	32*	2	1.2	·
CCN1CCN(C(C(=O)NC2CCCCC2)c2ccc(Cl)cc2)CC1 (centres undefined)	-7	-2	1.1	17
O=C(COC(=O)CCCN1C(=O)c2cccc3cccc(c23)C1=O)Nc1cccc(C(F)(F)F)c1	·	·	·	1
COc1ccc(/C=C(\C#N)C(=O)OCC(=O)Nc2ccc(C(C)(C)C)cc2)cc1	·	·	·	4
N#CC1(C#N)CC(C=O)=C(N)C1(C#N)CC(=O)C12CC3CC(CC(C3)C1)C2 (centres undefined)	·	·	·	22
COCCCNC(=O)c1cccn2c(=O)c3cc4ccccc4cc3nc12	70*	22	1.9	4
Cc1cc(N2CCN(c3ccccc3)CC2)nc(-c2ccccc2)n1	67*	-1	1	3
COc1cccc(/C=N/NC(=O)c2cc(C34CC5CC(CC(C5)C3)C4)[nH]n2)c1	66*	-3	·	0
CCCCn1c(-c2ccsc2)nc2c1c(=O)[nH]c(=O)n2CCC	14	3	1.2	23
S=C(NCc1ccc(Cl)cc1Cl)NC1CCCCC1	·	·	·	4
O=C(NCCCN1CCN(Cc2ccccc2)CC1)C1CCN(c2nnc(-n3cccc3)s2)CC1	-4	6	1.3	10
O=S(=O)(Nc1ccc(Cc2ccncc2)cc1)c1ccc(Cl)c(Cl)c1	96*	107*	·	27
Cc1ccc(-c2[nH]ncc2/C=C(\C#N)C(=O)NC2CCCCC2)cc1	14	11	·	70*
COc1ccc(OCc2nnc3n2N=C(c2ccc(OC)cc2)CS3)cc1	32*	-2	1.2	13
COc1cc(C)c(Br)cc1S(=O)(=O)N1CCCC1	9	-8	1.1	30*
Cc1c(NC(=S)NC(NC(=O)C(C)(C)C)C(Cl)(Cl)Cl)c(=O)n(-c2ccccc2)n1C (centres undefined)	·	·	·	35
CNC(=O)/C=C/c1cccc(C(F)(F)F)c1	·	·	·	53*
O=C(CCCc1ccccc1)Nc1cccc2c1CCCC2	37*	-1	1.2	8
CC(=O)c1cnc2nc(C)nn2c1C	-5	32*	1.2	10
Cc1cccc(C(=O)O/N=C/c2c(N3CCOCC3)n(C)c3ccccc23)c1	19	9	·	32*
CCOC(=O)c1c(NC(=O)Cn2nc(C(F)(F)F)cc2C)sc(C)c1C	·	·	·	11
CCCC(c1nnnn1C1CCCCC1)N1CCN(c2ncccn2)CC1 (centres undefined)	37*	1	1	9
SMILES	PostGolgi ctrl	PostGolgi yeast	MT1-MMP txn act	Measles CPE
Cc1cc(NC(=O)CSc2ccc3nnc(-c4cccnc4)n3n2)no1	1	2	1.2	44*
COc1ccc(C(=O)N2c3ccc(F)cc3CCC2C)cc1OC (centres undefined)	38*	7	1.1	12
CCN1CCCC1CN(Cc1cc2ccc(C)cc2[nH]c1=O)C(=S)Nc1ccc(OC)cc1OC (centres undefined)	·	·	·	22
CCS(=O)(=O)Nc1ccc(-c2cc(-c3ccccc3)c3cc(C)ccc3n2)cc1	·	·	·	32
Nc1nonc1C(=O)NCCNCc1ccccc1OCc1ccccc1F	31*	-4	1.1	12
COc1ccc(Cl)cc1C(=O)NNC(=S)NC(=O)c1cc(-c2ccccc2)nc2ccccc12	17	-7	·	4
O=C(CN1CCOCC1)NCC12CC3CC(CC(C3)C1)C2	37*	1	1.7	31
Nn1c(SCC(=O)NC2CCCc3ccccc32)nnc1-c1ccc(Cl)cc1Cl (centres undefined)	·	·	·	7
CCN(CC)c1ccc2c(Cl)cc(=O)oc2c1	30*	-5	·	6
COC(=O)[C@@]1(Cc2ccc(OC)cc2)[C@H]2c3cc(C(=O)N(C)C)n(Cc4ccc(OC)c(OC)c4)c3C[C@H]2CN1C(=O)c1ccccc1	·	·	1.2	·
CC(Oc1ccc(F)cc1)C(=O)Nc1sc2c(c1C(=O)NCc1cccnc1)CCCC2 (centres undefined)	42*	0	·	17
CCNc1sc(C(=O)c2cccs2)c(N)c1-c1nc2ccccc2s1	36*	1	1.3	4
CCOCCCn1c(=S)[nH]c2cc(C(=O)NCCN(CC)CC)ccc2c1=O	-2	8	1.2	34*
CCOc1nc(SCCOc2ccccc2)nc(N(C)C)n1	5	41*	1.1	1
Cc1cc(C)nc(Nc2n[nH]c(-c3ccc(N)cc3)n2)n1	9	7	1.3	26*
C=CCn1c(N)c(C(=O)OC(C)CC)c2nc3ccccc3nc21 (centres undefined)	38*	-2	1.2	13
O=C(/C=C/c1ccc(Cl)cc1)NCCN1CCOCC1	11	3	·	20
CCOC(=O)c1c(C)[nH]c(C)c1C(=O)COC(=O)c1ccc(Cl)c(S(=O)(=O)NCc2ccccc2)c1	24	-7	·	22
CCOc1nc(Nc2ccc(OC)c(Cl)c2)nc(N2CCN(c3ccc(OC)cc3)CC2)n1	6	-5	1.1	19
OCCNc1nc(SCc2ccccc2)nc2sc3c(c12)CCC3	74*	-1	1.1	20
Cc1csc(N2CCc3ccccc32)n1	31*	13	1.5	6
CC(C)CC(NC(=O)c1ccc(Cl)cc1)C(=O)OCC(=O)c1ccc2c(c1)NC(=O)CO2 (centres undefined)	32*	-14	·	10
Cc1ccc(-n2c(C)cc(C(=O)CSc3nncs3)c2C)cc1	48*	-4	1.1	6
CN1CCN(CC(=O)N2c3ccccc3C(C)(c3ccc(Cl)cc3)CC2(C)C)CC1 (centres undefined)	39*	3	1.3	7
CN1CCN(C(=O)c2cc(Cl)ccc2Cl)CC1	31*	0	1.2	3
SMILES	PostGolgi ctrl	PostGolgi yeast	MT1-MMP txn act	Measles CPE
CCOC(=O)c1c(C)oc2c1c(C=NCc1ccccn1)c(O)c1ccccc12	10	2	1.4	18
O=C(CC(=O)c1cc(Cl)ccc1O)c1ccccc1	42*	90*	1.2	11
O=C(Nc1ccc(Cl)cc1C(=O)N1CCOCC1)c1cccc([N+](=O)[O-])c1	·	·	·	19
Cc1ccc(CNc2ccc3c(c2)OCO3)c(C)c1	39*	-2	1.6	23
COc1ccc(C2CC(c3ccc(Cl)c(Cl)c3)Nc3nc(N)nn32)cc1 (centres undefined)	36*	1	1.1	21
Cn1c(=O)[nH]c(=O)c2c1nc(CN1CCN(c3cccc(Cl)c3)CC1)n2Cc1ccccc1Cl	51*	8	1.1	5
CCC(=O)NCCC(c1ccco1)c1ccccc1OC (centres undefined)	0	1	1	5
O=C1c2ccccc2-c2cccc(C(=O)N3CCCCCC3)c21	·	·	·	29*
Cc1cc(C)c2nc(SC(C)C#N)cc(C)c2c1 (centres undefined)	10	-1	·	2
CCOC(=O)C1CCN(c2ncnc3c2cnn3-c2ccccc2)CC1	9	-7	1	4
COc1ccc(C2CC(=O)N3CN(c4ccccc4F)CSC3=C2C#N)cc1OC (centres undefined)	3	-10	1.1	19
